Measurements: the supplement of paper PMC10849652
About 8,800 targets were measured; listed, in parts, are those with a hit and a random draw of the rest. About 0.5% of all pairs of compound and target were hits.

How the values were obtained:
Test in all cases: log2 fold change, soluble protein after heating vs DMSO (PISA); higher = thermal stabilisation; K562 lysate, 10 uM; active = over 0.2 and 3.5 SD of the protein, either way, in both replicates (recomputed)
[1] = compound: C1=CC=C(C=C1)[C@H](COC2=CC3=C(C=C2)NC(=O)N3)NC(=O)C4=CC=CN(C4=O)CC5=CC(=C(C=C5)F)F
Method in brief: (§1)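 The values are log-two fold changes in thermal stability compared with solvent controls and come from duplicates. They were obtained by TMTpro 16plex LC-MS/MS, with channel sums equalised, on the supernatant after 21,000xg for 90 min. That supernatant came from crude K562 extract at 1 mg/mL protein treated with 10 μM compound for 30 min, heated for 3 min across 48°C-58°C, pooled and brought to 0.5% NP-40 at 4°C.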

[2] = compound: CC1=C(SC2=C1C(=N[C@H](C3=NN=C(N32)C)CC(=O)N)C4=CC=C(C=C4)Cl)C
Method in brief: as §1

[3] = compound: CC1=C2C(=CC=C1)N=C(N(C2=O)C3=CC=CC=C3C)CN4C=NC5=C(N=CN=C54)N
Method in brief: as §1

[4] = compound: Cc1sc2c(c1C)C(c1ccc(Cl)cc1)=N[C@@H](CC(=O)OC(C)(C)C)c1nnc(C)n1-2
Method in brief: as §1

[5] = compound: c1ccc([C@@H]2C[C@H]2NC2CCNCC2)cc1
Method in brief: as §1

Measured: log2 fold change

FDX2 (UniProt Q6P4F2)
inactive: [1] -0.039 | [2] 0.021 | [3] -0.012 | [4] 0.062 | [5] -0.05

FYCO1 isoform 4 (UniProt Q9BQS8)
inactive: [1] 0.01 | [2] 0.037 | [3] 0.03 | [4] 0.023 | [5] -0.1

ERBIN isoform 8 (UniProt Q96RT1)
inactive: [1] -0.012 | [2] 0.02 | [3] -0.04 | [4] 0.037 | [5] -0.048

FMNL1 isoform 3 (UniProt O95466)
inactive: [1] 0.104 | [2] -0.01 | [3] 0.057 | [4] 0.027 | [5] 0.082

ESPL1 (UniProt Q14674)
inactive: [1] 0.016 | [2] 0.129 | [3] 0.251 | [4] 0.136 | [5] 0.077

GDPD1 (UniProt Q8N9F7)
Sequence of UniProt Q8N9F7 (Q8N9F7 whole entry, looked up): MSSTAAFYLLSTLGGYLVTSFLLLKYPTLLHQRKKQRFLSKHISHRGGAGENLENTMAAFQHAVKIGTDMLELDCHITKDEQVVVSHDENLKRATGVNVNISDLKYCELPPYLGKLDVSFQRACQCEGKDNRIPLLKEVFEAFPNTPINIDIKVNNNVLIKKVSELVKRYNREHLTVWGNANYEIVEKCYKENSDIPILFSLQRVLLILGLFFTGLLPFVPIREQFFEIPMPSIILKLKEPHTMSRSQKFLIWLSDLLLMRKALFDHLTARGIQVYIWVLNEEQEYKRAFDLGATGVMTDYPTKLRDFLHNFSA
inactive: [1] -0.047 | [2] 0.018 | [3] 0.117 | [4] 0.024 | [5] -0.036

FREM2 (UniProt Q5SZK8)
inactive: [1] 0 | [2] 0.074 | [3] 0.003 | [4] -0.133 | [5] -0.212

FANCI (UniProt Q9NVI1)
inactive: [1] -0.051 | [2] -0.009 | [3] 0.029 | [4] 0.015 | [5] 0.088

ENSA isoform 3 (UniProt O43768)
Sequence of UniProt O43768 (O43768 whole entry, looked up): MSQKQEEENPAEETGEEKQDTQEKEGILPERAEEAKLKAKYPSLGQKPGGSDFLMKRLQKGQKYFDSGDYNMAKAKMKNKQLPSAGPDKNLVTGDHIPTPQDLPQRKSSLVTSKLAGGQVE
inactive: [1] 0.037 | [2] -0.027 | [3] -0.024 | [4] -0.008 | [5] 0.02

EPB41, A0A2R8Y6D0
inactive: [1] -0.052 | [2] 0.028 | [3] -0.071 | [4] 0.048 | [5] 0.11

EXTL2 (UniProt Q9UBQ6)
inactive: [1] 0.208 | [2] 0.235 | [3] -0.059 | [4] -0.185 | [5] 0.028

ELAVL1 isoform 2 (UniProt Q15717)
inactive: [1] -0.038 | [2] 0 | [3] -0.017 | [4] 0.066 | [5] 0.052

FBXO38 (UniProt Q6PIJ6)
inactive: [1] -0.007 | [2] 0.094 | [3] 0.007 | [4] 0.068 | [5] 0.013

FADS3 (UniProt Q9Y5Q0)
Sequence of UniProt Q9Y5Q0 (Q9Y5Q0 whole entry, looked up): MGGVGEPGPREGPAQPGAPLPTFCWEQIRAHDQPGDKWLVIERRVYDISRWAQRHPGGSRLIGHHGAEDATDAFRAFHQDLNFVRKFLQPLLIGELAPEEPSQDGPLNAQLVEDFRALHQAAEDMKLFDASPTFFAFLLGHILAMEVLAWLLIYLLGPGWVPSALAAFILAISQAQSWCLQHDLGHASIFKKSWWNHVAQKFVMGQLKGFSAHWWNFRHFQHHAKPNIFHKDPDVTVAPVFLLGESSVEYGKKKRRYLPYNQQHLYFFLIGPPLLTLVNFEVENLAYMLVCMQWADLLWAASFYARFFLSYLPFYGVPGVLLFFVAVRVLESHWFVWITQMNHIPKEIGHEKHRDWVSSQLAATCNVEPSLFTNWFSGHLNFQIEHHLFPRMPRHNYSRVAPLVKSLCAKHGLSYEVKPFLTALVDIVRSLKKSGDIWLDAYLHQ
inactive: [1] 0.021 | [2] 0.018 | [3] -0.227 | [4] -0.06 | [5] -0.115

FBRSL1, A0A3B3IRR3
inactive: [1] 0.002 | [2] 0.005 | [3] -0.021 | [4] 0.02 | [5] -0.028

ENO1, A0A2R8YEM5
inactive: [1] 0.026 | [2] -0.096 | [3] -0.048 | [4] -0.028 | [5] -0.21

GART (UniProt P22102)
inactive: [1] -0.04 | [2] 0.047 | [3] 0.011 | [4] 0.057 | [5] 0.042

FOXK1 (UniProt P85037)
inactive: [1] 0.022 | [2] 0.017 | [3] -0.001 | [4] 0.032 | [5] -0.009

EP400 isoform 5 (UniProt Q96L91)
inactive: [1] -0.008 | [2] 0.024 | [3] -0.014 | [4] 0.06 | [5] 0.016

DYNC1I2 isoform 2 (UniProt Q13409)
inactive: [1] -0.011 | [2] 0.253 | [3] -0.005 | [4] 0.082 | [5] 0.155

FXR2 (UniProt P51116)
inactive: [1] -0.021 | [2] -0.011 | [3] 0.032 | [4] -0.014 | [5] 0.054

FAU (UniProt E9PR30)
inactive: [1] 0.001 | [2] 0.06 | [3] -0.008 | [4] 0.018 | [5] 0.135

ENO2 (UniProt P09104)
Sequence of UniProt P09104 (P09104 whole entry, looked up): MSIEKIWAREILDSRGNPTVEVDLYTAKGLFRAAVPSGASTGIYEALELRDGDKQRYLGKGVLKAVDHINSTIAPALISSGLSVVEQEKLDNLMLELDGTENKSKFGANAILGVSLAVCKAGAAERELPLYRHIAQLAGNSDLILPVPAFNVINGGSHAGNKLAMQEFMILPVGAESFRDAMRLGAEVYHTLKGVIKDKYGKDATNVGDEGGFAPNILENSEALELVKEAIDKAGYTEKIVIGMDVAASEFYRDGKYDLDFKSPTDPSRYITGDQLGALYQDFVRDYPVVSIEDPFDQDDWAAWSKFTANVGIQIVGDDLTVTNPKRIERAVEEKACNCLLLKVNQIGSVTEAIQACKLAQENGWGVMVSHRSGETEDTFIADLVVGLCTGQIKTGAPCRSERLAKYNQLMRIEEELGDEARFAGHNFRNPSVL
inactive: [1] 0.019 | [2] -0.122 | [3] 0.037 | [4] -0.009 | [5] -0.153

ETFRF1 (UniProt Q6IPR1)
inactive: [1] 0.021 | [2] 0.058 | [3] -0.031 | [4] -0.02 | [5] 0.066

EWSR1 (UniProt H7BY36)
inactive: [1] -0.079 | [2] -0.06 | [3] 0.091 | [4] -0.058 | [5] 0.061

EXOC6 (UniProt Q8TAG9)
Sequence of UniProt Q8TAG9 (Q8TAG9 whole entry, looked up): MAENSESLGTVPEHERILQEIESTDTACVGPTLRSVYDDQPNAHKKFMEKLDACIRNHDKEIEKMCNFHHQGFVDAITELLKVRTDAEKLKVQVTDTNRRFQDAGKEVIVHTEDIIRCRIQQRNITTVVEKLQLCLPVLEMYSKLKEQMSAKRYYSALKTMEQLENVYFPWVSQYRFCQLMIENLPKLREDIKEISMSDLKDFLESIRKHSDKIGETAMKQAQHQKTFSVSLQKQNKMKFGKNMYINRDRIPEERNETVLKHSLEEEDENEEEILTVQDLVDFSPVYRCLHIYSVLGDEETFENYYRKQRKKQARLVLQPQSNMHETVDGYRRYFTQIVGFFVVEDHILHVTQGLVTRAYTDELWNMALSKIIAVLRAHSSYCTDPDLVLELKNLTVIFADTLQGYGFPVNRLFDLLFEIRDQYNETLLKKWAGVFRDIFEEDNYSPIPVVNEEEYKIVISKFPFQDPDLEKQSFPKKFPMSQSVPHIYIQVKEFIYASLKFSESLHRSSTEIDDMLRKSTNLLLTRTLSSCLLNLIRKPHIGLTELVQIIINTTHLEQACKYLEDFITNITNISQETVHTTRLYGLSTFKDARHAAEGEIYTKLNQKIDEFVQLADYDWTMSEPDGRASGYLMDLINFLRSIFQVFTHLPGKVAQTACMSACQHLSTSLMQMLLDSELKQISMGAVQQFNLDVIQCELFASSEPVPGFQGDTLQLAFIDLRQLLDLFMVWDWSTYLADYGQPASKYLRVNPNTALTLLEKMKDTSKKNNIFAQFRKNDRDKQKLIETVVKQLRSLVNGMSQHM
inactive: [1] -0.035 | [2] -0.022 | [3] -0.006 | [4] 0.037 | [5] 0.151

EPRS (UniProt P07814)
inactive: [1] -0.005 | [2] 0.002 | [3] 0.003 | [4] 0.043 | [5] 0.016

EDARADD (UniProt Q8WWZ3)
inactive: [1] 0.074 | [2] -0.088 | [3] -0.032 | [4] -0.037 | [5] 0.064

GFPT1 (UniProt Q06210)
Sequence of UniProt Q06210 (Q06210 whole entry, looked up): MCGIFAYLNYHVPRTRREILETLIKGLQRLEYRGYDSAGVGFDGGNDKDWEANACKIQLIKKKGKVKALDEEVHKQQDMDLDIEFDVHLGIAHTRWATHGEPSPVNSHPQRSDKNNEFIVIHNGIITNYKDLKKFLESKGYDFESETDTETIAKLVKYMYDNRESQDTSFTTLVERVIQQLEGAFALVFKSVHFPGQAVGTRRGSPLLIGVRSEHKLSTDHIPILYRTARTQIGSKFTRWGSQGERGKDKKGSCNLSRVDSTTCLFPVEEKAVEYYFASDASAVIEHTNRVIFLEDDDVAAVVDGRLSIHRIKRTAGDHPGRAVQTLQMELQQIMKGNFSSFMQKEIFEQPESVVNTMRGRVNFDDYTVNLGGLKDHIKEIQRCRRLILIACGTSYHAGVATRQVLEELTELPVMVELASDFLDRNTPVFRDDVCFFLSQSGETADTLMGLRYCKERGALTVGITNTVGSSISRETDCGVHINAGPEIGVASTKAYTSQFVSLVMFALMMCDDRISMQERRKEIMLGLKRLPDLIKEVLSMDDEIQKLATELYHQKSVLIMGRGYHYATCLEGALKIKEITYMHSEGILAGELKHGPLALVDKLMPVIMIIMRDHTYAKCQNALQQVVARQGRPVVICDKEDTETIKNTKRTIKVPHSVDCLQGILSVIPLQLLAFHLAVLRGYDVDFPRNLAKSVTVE
inactive: [1] -0.021 | [2] -0.001 | [3] 0.021 | [4] 0.019 | [5] 0.058

FBXO9 (UniProt Q9UK97)
Sequence of UniProt Q9UK97 (Q9UK97 whole entry, looked up): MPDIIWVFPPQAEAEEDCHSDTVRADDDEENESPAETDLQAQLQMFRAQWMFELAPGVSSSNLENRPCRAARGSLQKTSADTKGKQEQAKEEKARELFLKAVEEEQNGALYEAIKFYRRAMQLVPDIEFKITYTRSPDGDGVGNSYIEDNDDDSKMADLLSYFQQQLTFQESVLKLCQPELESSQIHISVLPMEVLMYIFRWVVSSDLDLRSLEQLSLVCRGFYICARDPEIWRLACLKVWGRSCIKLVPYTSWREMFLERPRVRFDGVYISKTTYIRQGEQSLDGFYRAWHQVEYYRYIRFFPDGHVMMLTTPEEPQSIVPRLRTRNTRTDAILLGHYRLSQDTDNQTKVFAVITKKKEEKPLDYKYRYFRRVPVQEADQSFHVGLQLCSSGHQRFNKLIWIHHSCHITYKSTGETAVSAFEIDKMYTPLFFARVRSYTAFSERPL
inactive: [1] -0.07 | [2] -0.112 | [3] -0.002 | [4] 0.089 | [5] 0.095

FANCD2 isoform 1 (UniProt Q9BXW9)
inactive: [1] -0.002 | [2] 0.039 | [3] 0.012 | [4] -0.018 | [5] -0.054

GCLM (UniProt P48507)
Sequence of UniProt P48507 (P48507 whole entry, looked up): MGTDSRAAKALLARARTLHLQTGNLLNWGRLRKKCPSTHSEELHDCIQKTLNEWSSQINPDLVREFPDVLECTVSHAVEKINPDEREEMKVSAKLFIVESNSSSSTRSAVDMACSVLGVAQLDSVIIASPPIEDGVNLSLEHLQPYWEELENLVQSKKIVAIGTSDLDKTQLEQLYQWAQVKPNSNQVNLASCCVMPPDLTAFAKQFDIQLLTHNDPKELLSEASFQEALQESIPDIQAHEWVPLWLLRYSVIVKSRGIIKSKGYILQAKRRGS
inactive: [1] 0.01 | [2] -0.041 | [3] 0.02 | [4] 0.008 | [5] 0.006

EWSR1 isoform 5 (UniProt Q01844)
inactive: [1] 0.047 | [2] -0.024 | [3] -0.012 | [4] 0.053 | [5] 0.002

EHD2 (UniProt Q9NZN4)
inactive: [1] -0.074 | [2] -0.065 | [3] 0.003 | [4] -0.069 | [5] 0.087

FTSJ1 (UniProt Q9UET6)
Sequence of UniProt Q9UET6 (Q9UET6 whole entry, looked up): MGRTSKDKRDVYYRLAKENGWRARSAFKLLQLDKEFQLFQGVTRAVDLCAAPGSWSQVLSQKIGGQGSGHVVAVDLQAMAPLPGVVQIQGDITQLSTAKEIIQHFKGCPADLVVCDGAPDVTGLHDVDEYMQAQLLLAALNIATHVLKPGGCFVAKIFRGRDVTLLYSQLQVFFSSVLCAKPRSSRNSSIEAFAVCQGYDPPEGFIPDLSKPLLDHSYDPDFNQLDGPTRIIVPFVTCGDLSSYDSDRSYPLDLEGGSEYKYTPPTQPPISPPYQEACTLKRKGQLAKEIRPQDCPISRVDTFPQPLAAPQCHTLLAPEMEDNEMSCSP
inactive: [1] 0.016 | [2] 0.013 | [3] -0.025 | [4] -0.005 | [5] 0.048

FKBP8 isoform 2 (UniProt Q14318)
Sequence of UniProt Q14318 (Q14318 whole entry, looked up): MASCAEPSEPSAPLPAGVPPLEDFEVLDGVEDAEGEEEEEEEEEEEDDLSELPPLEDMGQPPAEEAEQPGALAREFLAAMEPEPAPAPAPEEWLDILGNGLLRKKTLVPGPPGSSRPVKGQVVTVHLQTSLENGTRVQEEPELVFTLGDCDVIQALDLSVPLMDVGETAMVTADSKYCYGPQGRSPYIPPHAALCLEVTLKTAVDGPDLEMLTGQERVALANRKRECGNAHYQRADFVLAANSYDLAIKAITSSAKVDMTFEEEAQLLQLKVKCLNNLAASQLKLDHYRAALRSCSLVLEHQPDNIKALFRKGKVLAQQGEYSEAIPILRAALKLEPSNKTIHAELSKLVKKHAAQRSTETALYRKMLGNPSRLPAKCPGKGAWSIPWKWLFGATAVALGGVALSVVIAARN
inactive: [1] -0.061 | [2] 0.012 | [3] -0.023 | [4] -0.084 | [5] 0.043

EXOC4 (UniProt Q96A65)
inactive: [1] -0.001 | [2] 0.009 | [3] 0.016 | [4] 0.063 | [5] 0.054

FTL (UniProt P02792)
inactive: [1] -0.067 | [2] 0.127 | [3] -0.034 | [4] -0.03 | [5] -0.031

GEMIN4 (UniProt P57678)
inactive: [1] -0.036 | [2] -0.015 | [3] -0.014 | [4] 0.04 | [5] 0.041

FAM98A (UniProt Q8NCA5)
inactive: [1] 0.017 | [2] 0.002 | [3] -0.048 | [4] 0.016 | [5] 0.02

EEF1A1, A0A087WVQ9
inactive: [1] -0.053 | [2] 0.093 | [3] -0.042 | [4] -0.001 | [5] 0.049

GABPB1 (UniProt Q06547)
inactive: [1] 0.044 | [2] -0.013 | [3] -0.04 | [4] -0.001 | [5] 0.132

EP300 (UniProt Q09472)
inactive: [1] -0.048 | [2] -0.013 | [3] 0.025 | [4] 0.005 | [5] -0.016

EED, A0A5F9ZI63
inactive: [1] 0.022 | [2] -0.01 | [3] 0.027 | [4] -0.007 | [5] -0.011

EXOC3 (UniProt O60645)
inactive: [1] -0.026 | [2] -0.019 | [3] 0.053 | [4] -0.017 | [5] 0.08

DVL2 (UniProt O14641)
inactive: [1] -0.012 | [2] -0.01 | [3] 0.032 | [4] 0.098 | [5] -0.017

ECH1 (UniProt Q13011)
Sequence of UniProt Q13011 (Q13011 whole entry, looked up): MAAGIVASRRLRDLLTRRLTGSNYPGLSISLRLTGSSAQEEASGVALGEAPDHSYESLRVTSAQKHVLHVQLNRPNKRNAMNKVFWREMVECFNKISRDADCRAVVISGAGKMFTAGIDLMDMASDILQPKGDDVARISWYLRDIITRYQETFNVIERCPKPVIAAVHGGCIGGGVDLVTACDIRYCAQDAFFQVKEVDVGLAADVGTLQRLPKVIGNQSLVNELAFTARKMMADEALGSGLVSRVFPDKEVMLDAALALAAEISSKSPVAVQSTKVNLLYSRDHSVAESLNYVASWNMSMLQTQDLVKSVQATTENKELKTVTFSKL
inactive: [1] -0.059 | [2] 0.008 | [3] -0.006 | [4] -0.026 | [5] 0.012

DUS3L (UniProt Q96G46)
inactive: [1] 0.084 | [2] -0.001 | [3] 0.005 | [4] -0.001 | [5] 0.098

GEMIN2 (UniProt O14893)
Sequence of UniProt O14893 (O14893 whole entry, looked up): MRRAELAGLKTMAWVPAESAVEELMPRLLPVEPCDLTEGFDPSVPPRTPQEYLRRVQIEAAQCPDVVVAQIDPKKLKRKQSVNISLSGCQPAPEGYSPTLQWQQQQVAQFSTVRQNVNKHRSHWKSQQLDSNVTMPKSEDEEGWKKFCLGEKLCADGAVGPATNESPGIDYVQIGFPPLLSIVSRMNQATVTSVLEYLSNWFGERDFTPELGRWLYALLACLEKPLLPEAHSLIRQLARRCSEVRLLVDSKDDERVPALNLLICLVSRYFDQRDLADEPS
inactive: [1] -0.009 | [2] 0.01 | [3] -0.023 | [4] 0.015 | [5] -0.043

FIG4 (UniProt Q92562)
inactive: [1] -0.107 | [2] -0.108 | [3] 0.037 | [4] 0.039 | [5] -0.037

FASTKD2 (UniProt Q9NYY8)
inactive: [1] -0.013 | [2] 0.044 | [3] 0.018 | [4] 0.017 | [5] 0.002

FPGT (UniProt O14772)
inactive: [1] 0.007 | [2] -0.003 | [3] 0.07 | [4] -0.006 | [5] 0.104

FAM118A (UniProt Q9NWS6)
inactive: [1] -0.028 | [2] -0.033 | [3] -0.021 | [4] -0.108 | [5] -0.015
